Results filed as inconclusive are left out. Where a call stands in place of a potency, no number is given. Calls of active or inactive are those of the source. Calls follow the shape of the full dose curve; tested in HEK293 reporter line.
assay: qHTS for Inhibitors of the Functional Ribonucleoprotein Complex (vRNP) of Lassa (LASV) Arenavirus: Viability assay - alamar blue signal for LASV Primary Screen (AID 1347083); details: cell viability, alamar blue fluorescence (LASV minigenome counter-screen); series mostly up to 57.5 µM
Also: nearly all actives have a fitted effect of over 80% in size.

Row | SMILES | Potency
1 | CC[N+](CC)(CC)CC(=O)Nc1c(C)cccc1C | inactive
2 | C/C(=C\c1ccc(C(=O)O)cc1)c1ccc2c(c1)C(C)(C)CCC2(C)C | inactive
3 | CN1CCc2ccccc2Cc2[nH]c3ccccc3c2CC1 | inactive
4 | COc1ccccc1N1CCN(CCN2C(=O)CC3(CCCC3)CC2=O)CC1 | inactive
5 | N=C(N)c1ccc(N)cc1 | inactive
6 | O=C(c1cc(O)c(O)c([N+](=O)[O-])c1)c1ccccc1F | inactive
7 | NCCNS(=O)(=O)c1cccc2c(Cl)cccc12 | inactive
8 | CC(=O)N[C@@H](Cc1c[nH]c2ccccc12)C(=O)OCc1cc(C(F)(F)F)cc(C(F)(F)F)c1 | inactive
9 | CSC(=N)N | inactive
10 | Cn1c(=O)c2[nH]c(-c3ccc(S(=O)(=O)O)cc3)nc2n(C)c1=O | inactive
11 | O=C(O)[C@@H]1C[C@@H](C(=O)O)N1 | inactive
12 | c1ccc(-c2ccccn2)nc1 | inactive
13 | COc1ccc2c(c1)c(CC(=O)O)c(C)n2C(=O)c1ccccc1 | inactive
14 | COc1cc2c(CCNC(C)=O)c[nH]c2cc1Cl | inactive
15 | COc1cc2c(CCNC(C)=O)c[nH]c2cc1O | inactive
16 | C[C@H](O)C(=O)C1=Nc2c(nc(N)[nH]c2=O)NC1 | inactive
17 | NC(=O)C(=O)O | inactive
18 | O=C(O)c1ccccc1Nc1cccc(OCc2ccc3ccccc3n2)c1 | inactive
19 | O=c1ccc2c(OCCCCc3ccccc3)c3ccoc3cc2o1 | inactive
20 | C[C@@H]1C(=O)NC2=Nc3cccc(Cl)c3CN21 | inactive

Row | SMILES | Potency
21 | O=C(O)C1=CCCNC1 | inactive
22 | O=C(O)c1ccccc1Nc1ccccc1 | inactive
23 | CNCCNS(=O)(=O)c1cccc2cnccc12 | inactive
24 | CC(C)NC[C@H](O)c1ccc(O)c(O)c1 | inactive
25 | NC(N)=NC(N)=Nc1cccc(Cl)c1 | inactive
26 | CCCn1c(=O)c2[nH]c(C3CCCC3)nc2n(CCC)c1=O | inactive
27 | O=C(O)c1cc(=O)c2ccccc2[nH]1 | inactive
28 | COc1ccc(C(=O)NCc2cccnc2)cc1C(=O)NCc1cccnc1 | inactive
29 | CC1(C)CCC2=C(O1)c1ccccc1C(=O)C2=O | inactive
30 | COc1cc(/C=C(\C#N)C(=O)c2ccc(O)c(O)c2)cc(I)c1O | inactive
31 | O=C(O)CC[C@@H](C(=O)O)N1C(=O)c2ccccc2C1=O | inactive
32 | O=c1[nH]c(=O)c2nc3ccccc3nc2[nH]1 | inactive
33 | CN(C)c1nc(N)c(C(=O)N=C(N)N)nc1Cl | inactive
34 | COCc1nc2c([nH]1)c(=O)n(C)c(=O)n2CC(C)C | inactive
35 | Oc1ccc(Cn2cc[nH]c2=S)cc1 | inactive
36 | N=c1c[n+](N2CCOCC2)[n-]o1 | inactive
37 | c1ccc2nc(C3=NCCN3)ccc2c1 | inactive
38 | O=[N+]([O-])c1cccc2cn[nH]c12 | inactive
39 | CCCCN1CCC(n2c(=O)[nH]c3ccccc32)CC1 | inactive
40 | NC1(C(=O)O)CC1 | inactive

assay: qHTS for Inhibitors of the Functional Ribonucleoprotein Complex (vRNP) of Lymphocytic Choriomeningitis Arenaviruses (LCMV): Viability assay - alamar blue signal for LCMV Primary Screen (AID 1347085); details: alamar blue viability counter-screen, LCMV vRNP screen cells; series mostly up to 57.5 µM

Row | SMILES | Potency
41 | CC[N+](CC)(CC)CC(=O)Nc1c(C)cccc1C | inactive
42 | C/C(=C\c1ccc(C(=O)O)cc1)c1ccc2c(c1)C(C)(C)CCC2(C)C | inactive
43 | CN1CCc2ccccc2Cc2[nH]c3ccccc3c2CC1 | inactive
44 | COc1ccccc1N1CCN(CCN2C(=O)CC3(CCCC3)CC2=O)CC1 | inactive
45 | N=C(N)c1ccc(N)cc1 | inactive
46 | O=C(c1cc(O)c(O)c([N+](=O)[O-])c1)c1ccccc1F | inactive
47 | NCCNS(=O)(=O)c1cccc2c(Cl)cccc12 | inactive
48 | CC(=O)N[C@@H](Cc1c[nH]c2ccccc12)C(=O)OCc1cc(C(F)(F)F)cc(C(F)(F)F)c1 | inactive
49 | CSC(=N)N | inactive
50 | Cn1c(=O)c2[nH]c(-c3ccc(S(=O)(=O)O)cc3)nc2n(C)c1=O | inactive
51 | O=C(O)[C@@H]1C[C@@H](C(=O)O)N1 | inactive
52 | c1ccc(-c2ccccn2)nc1 | inactive
53 | COc1ccc2c(c1)c(CC(=O)O)c(C)n2C(=O)c1ccccc1 | inactive
54 | COc1cc2c(CCNC(C)=O)c[nH]c2cc1Cl | inactive
55 | COc1cc2c(CCNC(C)=O)c[nH]c2cc1O | inactive
56 | C[C@H](O)C(=O)C1=Nc2c(nc(N)[nH]c2=O)NC1 | inactive
57 | NC(=O)C(=O)O | inactive
58 | O=C(O)c1ccccc1Nc1cccc(OCc2ccc3ccccc3n2)c1 | inactive
59 | O=c1ccc2c(OCCCCc3ccccc3)c3ccoc3cc2o1 | inactive
60 | C[C@@H]1C(=O)NC2=Nc3cccc(Cl)c3CN21 | inactive

Row | SMILES | Potency
61 | O=C(O)C1=CCCNC1 | inactive
62 | O=C(O)c1ccccc1Nc1ccccc1 | inactive
63 | CNCCNS(=O)(=O)c1cccc2cnccc12 | inactive
64 | CC(C)NC[C@H](O)c1ccc(O)c(O)c1 | inactive
65 | NC(N)=NC(N)=Nc1cccc(Cl)c1 | inactive
66 | CCCn1c(=O)c2[nH]c(C3CCCC3)nc2n(CCC)c1=O | inactive
67 | O=C(O)c1cc(=O)c2ccccc2[nH]1 | inactive
68 | COc1ccc(C(=O)NCc2cccnc2)cc1C(=O)NCc1cccnc1 | inactive
69 | CC1(C)CCC2=C(O1)c1ccccc1C(=O)C2=O | inactive
70 | COc1cc(/C=C(\C#N)C(=O)c2ccc(O)c(O)c2)cc(I)c1O | inactive
71 | O=C(O)CC[C@@H](C(=O)O)N1C(=O)c2ccccc2C1=O | inactive
72 | O=c1[nH]c(=O)c2nc3ccccc3nc2[nH]1 | inactive
73 | CN(C)c1nc(N)c(C(=O)N=C(N)N)nc1Cl | inactive
74 | COCc1nc2c([nH]1)c(=O)n(C)c(=O)n2CC(C)C | inactive
75 | Oc1ccc(Cn2cc[nH]c2=S)cc1 | inactive
76 | N=c1c[n+](N2CCOCC2)[n-]o1 | inactive
77 | c1ccc2nc(C3=NCCN3)ccc2c1 | inactive
78 | O=[N+]([O-])c1cccc2cn[nH]c12 | inactive
79 | CCCCN1CCC(n2c(=O)[nH]c3ccccc32)CC1 | inactive
80 | NC1(C(=O)O)CC1 | inactive

— PubChem BioAssay (NCATS)
